In the library only some 1.6% were active in any assay of this set; here they are far more common.
KCNQ2 inh: inhibitors of rat KCNQ2 potassium channel. 310,000 tested, 1.1% active. AID 2156. CHO-K1 KCNQ2, FluxOR thallium flux, 20 min; stronger effect = lower value. B-score at 10 µM. O88943;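 active means fluorescence ratio B-score at most minus 3 library SDs, with starting brightness B-score within 2 library SDs, cut at about -5.5 in these data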
KCNQ2 enhance: KCNQ2 (rat) channel potentiation; 310,000 tested, 0.54% active; CHO-K1 KCNQ2, FluxOR thallium flux fluorescence; stronger effect = higher value; B-score at 10 µM; O88943; AID 2239;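 active means fluorescence ratio B-score at least 3 SD of library B-scores, with initial fluorescence B-score within 3 of them, cut at about 5.3 in these data; same plate scores as AID 2156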;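 further: B-score of peak minus minimum over baseline fluorescence ratio after K+ and Tl+ stimulus; positive B-score means potentiation of KCNQ2 with more thallium influx and brighter signal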
Kir21 conf inh: confirmation of mouse Kir2.1 potassium channel inhibitors; 2,300 tested, 41% active; AID 2032; Kir2.1-expressing cells, FluxOR thallium flux fluorescence; stronger effect = lower value; Tl flux remaining, % of negative control (stronger effect = lower value), % at 10 µM; shares compounds with KCNQ2 enhance;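 active means Primary-screen hit whose thallium flux fell at least 3 control SD below untreated wells in both duplicates, with normal baseline fluorescence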;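 further: 0% = blank wells without stimulus and 100% = stimulated no-compound controls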
Target sequence (P35561 whole entry, looked up): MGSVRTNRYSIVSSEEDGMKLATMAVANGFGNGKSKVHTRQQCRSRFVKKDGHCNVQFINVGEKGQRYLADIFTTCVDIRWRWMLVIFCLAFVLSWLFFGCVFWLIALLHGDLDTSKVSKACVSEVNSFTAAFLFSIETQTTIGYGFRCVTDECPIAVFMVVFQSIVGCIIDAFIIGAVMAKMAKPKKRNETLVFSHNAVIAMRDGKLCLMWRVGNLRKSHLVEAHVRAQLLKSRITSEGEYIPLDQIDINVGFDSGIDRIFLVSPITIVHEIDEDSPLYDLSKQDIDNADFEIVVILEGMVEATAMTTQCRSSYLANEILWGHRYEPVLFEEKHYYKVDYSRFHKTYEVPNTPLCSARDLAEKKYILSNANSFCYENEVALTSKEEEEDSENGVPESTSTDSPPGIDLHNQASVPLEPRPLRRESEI
HEK293 ctr: parental HEK293 activity in Kir2.1 inhibitor counter-screen | shares compounds with KCNQ2 enhance | parental HEK293 cells, FluxOR thallium flux fluorescence; 0% = unstimulated blank wells | FluxOR signal as % of negative control (100 = no effect), % at 10 µM | 2,300 tested, 19% active | AID 2105;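 active means dye signal at least 3 control SD above or below untreated wells in both duplicates, raw fluorescence within 3, either direction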;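 further: percent is based on the flux ratio of peak minus minimum fluorescence over baseline F0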
CHO-K1 Tl ctr: alters thallium flux in parental CHO-K1 cells, KCNQ2 counter-screen; shares compounds with KCNQ2 enhance; FluxOR thallium flux fluorescence; zero = vehicle mean+3SD, 100% = vehicle-minus-blank window; activity increase over 3SD of controls, % at 10 µM; 1,200 tested, 43% active;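 active means signal rise of at least 3 SD above the untreated control mean, in both duplicate wells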;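 further: counter screen of KCNQ2 potentiator hits so any rise reflects channel-independent effects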
KCNQ1 pot spec: human KCNQ1 counter-target activity of KCNQ2 potentiators; shares compounds with KCNQ2 enhance; CHO KCNQ1 stable, FluxOR thallium flux fluorescence; beyond 3SD, as % of vehicle-control signal; activation over 3SD threshold, % at 10 µM; 1,200 tested, 28% active;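 active means fluorescence ratio rise of at least 3 SD of vehicle wells above their mean, in both replicate wells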;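 further: 0% = vehicle mean plus 3 SD and 100% = vehicle minus unstimulated blank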
KCNQ2 pot confirm: rat KCNQ2 channel potentiator confirmation; shares compounds with KCNQ2 enhance; CHO-KCNQ2 cells, FluxOR thallium flux fluorescence; potentiation, less the hit threshold, % at 10 µM; 1,200 tested, 68% active;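 active means fluorescence ratio rising 3 SD or more over the vehicle control mean in both replicates, plus primary screen hit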;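 further: peak minus minimum thallium fluorescence divided by baseline after K/Tl stimulus; 0% = vehicle mean plus 3 SD and 100% = vehicle minus unstimulated blank difference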
Kir2-1 sel: tests whether KCNQ2 potentiators also affect mouse Kir2.1; shares compounds with KCNQ2 enhance; HEK293 Kir2.1, FluxOR thallium flux fluorescence; activity over 3SD threshold, % at 10 µM; 1,200 tested, 2% active;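 active means fluorescence ratio rise of at least 3 SD above the vehicle-control mean, seen in both replicates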;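 further: 0% = vehicle mean plus 3 SD and 100% = vehicle minus no-stimulus blank window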
KCNQ2 W236L MoA: potentiates the retigabine-insensitive rat KCNQ2 W236L mutant channel | shares compounds with KCNQ2 enhance | CHO KCNQ2-W236L, automated patch clamp current | current increase over 3SD of negative controls (%), stronger effect = higher value, % at 25 µM | 940 tested, 10% active;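 active means current increase at least 3 SD of the untreated controls above them in both duplicate recordings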
* = called active by the depositor; i = inactive; . = no result shown.

SMILES	KCNQ2 inh	KCNQ2 enhance	Kir21 conf inh	HEK293 ctr	others
CSc1ccc(CNC(C)C(O)c2ccccc2)cc1 (centres undefined)	i	.	.	.
CCOP(=O)(OCC)C1(C(=O)O)CCCC1	i	0.82	.	.
Cc1ccccc1-[n+]1c(-c2ccccc2)cc(-c2ccccc2)cc1-c1ccccc1	-8.3*	-8.3	16%*	57%*
CCOc1ccc(Cl)cc1CNCCc1ccc(F)cc1	i	.	24%*	i
COC(=O)c1ccc(NC(=O)CSc2nc3ccc(N4C(=O)C5C6C=CC(C6)C5C4=O)cc3s2)cc1 (centres undefined)	i	.	.	.
COc1ccc(C2SCC(=O)Nc3c2c(C)nn3-c2ccccc2)cc1 (centres undefined)	i	0.6	.	.
CN(C)c1ccc(/C=C/C=C/c2sc3ccccc3[n+]2C)cc1	i	0.07	.	.
O=C(CCNC(=O)N1C[C@H]2C[C@@H](C1)c1cccc(=O)n1C2)Nc1cccc(Cl)c1	i	.	.	.
CCCOC(=O)c1ccc(-[n+]2c(-c3ccccc3)cc(-c3ccccc3)cc2-c2ccccc2)cc1	-6.9*	-6.9	36%*	i
COc1cccc(CNCCc2c[nH]c3ccccc23)c1	i	2.5	.	.
COc1ccc2ccccc2c1CNCCc1ccccc1	i	.	38%*	i
CN1CC(C(=O)c2cccc(C(F)(F)F)c2)C(c2ccc(Cl)cc2)C1 (centres undefined)	i	.	42%*	59%*
CNc1cc(Cl)c2nonc2c1[N+](=O)[O-]	-9.5*	-9.5	i	54%*
Brc1ccc(-[n+]2c(-c3ccccc3)cc(-c3ccccc3)cc2-c2ccccc2)cc1	-8.4*	-8.4	34%*	i
O=C(Cn1ncc2c3ccccc3n(Cc3cccc(Cl)c3)c2c1=O)N1CCC2(CC1)OCCO2	i	13*	i	i	CHO-K1 Tl ctr=109*;KCNQ1 pot spec=-18;KCNQ2 pot confirm=58*;Kir2-1 sel=-28;KCNQ2 W236L MoA=i
O=C(O)c1ccc(-[n+]2c(-c3ccccc3)cc(-c3ccccc3)cc2-c2ccccc2)cc1	i	1.9	.	.
Fc1ccc(C(OCCN2CCCC2)c2ccc(F)cc2)cc1	i	2.5	.	.
CC1(C)CC(=O)C2=C(C1)NC(=O)C21C(C(=O)OC(C)(C)C)=C(N)Oc2ccc(Br)cc21 (centres undefined)	i	.	.	.
C=CC[N+]1(C)C2CCC1CC(O)C2 (centres undefined)	i	.	.	.
CCOc1cc2c(cc1OCC)-n1cccc1C(c1ccc(C(C)C)cc1)NC2 (centres undefined)	i	.	.	.
Cc1ccc(C)c(NC(=O)CCNC(=O)N2C[C@H]3C[C@@H](C2)c2cccc(=O)n2C3)c1	i	0.07	.	.
Clc1ccc(CSC(Cn2ccnc2)c2ccc(Cl)cc2Cl)cc1 (centres undefined)	i	.	.	.
CCc1nc2ccc(Br)cc2c(=O)n1-c1ccccc1C(F)(F)F	i	.	.	.
COc1ccc(CN2CCCC(C(=O)c3cccc(Cl)c3)C2)cc1 (centres undefined)	i	.	24%*	i
Cc1cc(C(=O)O)c(C)n1C1CC1	i	.	.	.
SMILES	KCNQ2 inh	KCNQ2 enhance	Kir21 conf inh	HEK293 ctr	others
CCOC(=O)C1(c2ccccc2)CCN(CC(=O)Nc2ccc(C)cc2)CC1	i	.	.	.
Cc1cc(OC(C)C(=O)NCC(O)c2ccccc2)c2c3c(c(=O)oc2c1)CCC3 (centres undefined)	i	1.8	.	.
COc1ccc2[nH]c(C)c(CCNCc3cc(OC)c(OC)c(OC)c3)c2c1	i	.	.	.
Cc1ccc(-n2cc(CNC(C)Cc3cnccn3)c(-c3cccc(C)c3)n2)cc1 (centres undefined)	i	0.08	.	.
O=[N+]([O-])NC1=NCCN1Cc1ccc(Cl)nc1	i	1.4	.	.
Cc1ccc(C2CC3CCC(C2)N3Cc2ccccc2F)cc1 (centres undefined)	i	.	.	.
Clc1ccccc1C1=NCc2nncn2-c2sc(Br)cc21	i	0.41	.	.
CCN1CCN(Cc2ccc(C)cc2)CC1	i	1.3	.	.
Cc1nc2ccccc2c(=O)n1/N=C/c1cc(Br)cc(Br)c1O	i	8.1*	i	i	CHO-K1 Tl ctr=11*;KCNQ1 pot spec=-15;KCNQ2 pot confirm=-26;Kir2-1 sel=-33
Cc1[nH]c2ccc(OC(F)(F)F)cc2c1CCNCc1ccc(Cl)cc1	-7.7*	-7.7	16%*	i
[O-]c1ccccc1-[n+]1c(-c2ccccc2)cc(-c2ccccc2)cc1-c1ccccc1	i	.	25%*	i
Cc1ccc(C(O)P(=O)(Oc2ccccc2)Oc2ccccc2)cc1 (centres undefined)	i	1.3	.	.
Cc1cc(C)n(CCOC(=O)C2C(C=C(Cl)Cl)C2(C)C)n1 (centres undefined)	i	.	43%*	i
CC(C)Sc1nnc(OC(=O)N(C)C)n1-c1ccccc1	i	.	.	.
Cc1cc(OCC(=O)N2CCC(C(=O)O)CC2)c2c3c(c(=O)oc2c1)CCC3	i	.	.	.
O=C(CN1CCCC1)Nc1ccc(Cl)cc1C(=O)c1ccccc1	i	1.1	.	.
CN1CC(C(=O)c2ccc([N+](=O)[O-])cc2)C(c2ccc(Cl)cc2)C1 (centres undefined)	i	.	.	.
COc1cccc(C(=O)C2CN(C)CC2c2ccc(Cl)cc2)c1 (centres undefined)	i	.	38%*	i
COc1ccc(CNCCc2c[nH]c3ccccc23)c(OC)c1C	i	0.92	46%*	i

Bioassay records deposited in PubChem BioAssay by Johns Hopkins Ion Channel Center.
